In PubChem BioAssay (NCATS):
Records with an inconclusive call do not appear. Values without a mark were called inactive. Calls of active or inactive are those of the source. Calls come from the whole dose curve; as a rule, active = well fitted curve in the direction sought with a large enough effect; inconclusive = small, poorly fitted or top-dose-only effect, or another doubt; inactive = no such curve, though single readings can be large; an effect the other way counts as inactive or inconclusive.

Test system: not listed separately
Test: P-glycoprotein substrates identified in KB-3-1 adenocarcinoma cell line, qHTS therapeutic library screen (AID 1346986); note: nearly all actives have a fitted effect of over 60% in size
Settings: KB-3-1 parental cells viability, CellTiter-Glo, 72 h; series mostly up to 93.4 µM; activity change, negative = cytotoxicity: at the top concentration
In short: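 Cells seeded 500/well in DMEM/10% FCS; compounds pinned in dose-response; 72 h incubation; CellTiter-Glo added, 5 min, luminescence. KB-8-5-11 run ±tariquidar to test reversal of P-gp resistance.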

Structure (SMILES)	outcome
C/C=C(\C)C(=O)OC1CC2C(CC=C3CC(OC4CC(OC)C(OC5CC(OC)C(OC6CC(OC)C(OC7CC(OC)C(O)C(C)O7)C(C)O6)C(C)O5)C(C)O4)CCC32C)C2(O)CCC(C(C)=O)C12C (configuration not stated)	inactive [at 9.29 µM]
CCCN(CCC)[C@@H]1CCc2ccc3[nH]c(C#N)cc3c2C1	inactive
C[C@]12CC[C@H](O)C[C@@H]1CC[C@@H]1[C@@H]2CC[C@]2(C)C(=O)CC[C@@H]12	inactive

Test system: not listed separately
Test: P-glycoprotein substrates identified in KB-8-5-11 adenocarcinoma cell line, qHTS therapeutic library screen (AID 1346987); note: nearly all actives have a fitted effect of over 65% in size; note: potency is the fitted concentration of half-maximal effect; for activity change, negative = cytotoxicity: % is set by controls: 0 for no effect and ±100 for the full control effect
Settings: KB-8-5-11 (P-gp overexpressing) viability, CellTiter-Glo, 72 h; series mostly up to 44.5 µM; activity change, negative = cytotoxicity: at the top concentration
In short: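 Steps: plate 500 KB-8-5-11 cells/well in DMEM + 10% FCS (colchicine removed); pin compounds in dose-response; incubate 72 h, 37 degree C, 5% CO2; add CellTiter-Glo, 5 min; read luminescence.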

Structure (SMILES)	activity change, negative = cytotoxicity	Potency	outcome
CN(Cc1cccc(-c2ccncc2)c1)C(=O)Oc1ccc(-c2ccc(C(N)=O)cc2)cc1	-23.9%	–	–
Fc1cc(F)c2c(c1)C1C=CCC1C(c1cccnc1)N2 (configuration not stated)	–	4.61 µM (active)	–
C/C=C(\C)C(=O)OC1CC2C(CC=C3CC(OC4CC(OC)C(OC5CC(OC)C(OC6CC(OC)C(OC7CC(OC)C(O)C(C)O7)C(C)O6)C(C)O5)C(C)O4)CCC32C)C2(O)CCC(C(C)=O)C12C (configuration not stated)	–	–	inactive [at 9.29 µM]
COC1CC(O[C@H]2CC[C@@]3(C)C(CCC4C3CC[C@]3(C)C(C5=CC(=O)OC5)CCC43O)C2)OC(C)C1OC1OC(COC2OC(CO)C(O)C(O)C2O)C(O)C(O)C1O (some centres not stated)	–	1.74 µM (active)	–
C[C@@H]1O[C@@H](OC2CCC3(C=O)C(CCC4C3CCC3(C)C(C5=CC(=O)OC5)C(O)CC43O)C2)[C@H](O)[C@H](O)[C@H]1O[C@@H]1O[C@H](CO)[C@@H](O)[C@H](O)[C@H]1O (some centres not stated)	–	6.11 µM (active)	–
CC12CCC3C(C1)c1c(cc(O)c(C(=O)c4ccccc4)c1OC3(C)C)O2 (configuration not stated)	-27.4%	–	–
CC(C)[C@H]1OC(=O)[C@H](Cc2ccccc2)N(C)C(=O)[C@@H](C(C)C)OC(=O)[C@H](Cc2ccccc2)N(C)C(=O)[C@@H](C(C)C)OC(=O)[C@H](Cc2ccccc2)N(C)C1=O	–	4.85 µM (active)	–
CC[C@H](O)[C@@H](C)[C@H]1O[C@@H]1C[C@H](C)/C=C/C=C(\C)[C@H]1OC(=O)C[C@H](O)CC[C@@](C)(O)[C@@H](OC(C)=O)/C=C/[C@@H]1C	–	0.0092 µM (active)	–
C=C1C2(C)CC3C(C)(O)C4=CC(=O)OC(C)(C)C4=CCC3(C)C13C(=O)OC(C)C3(O)C2=O (configuration not stated)	4.66% [at 17.3 µM]	–	–
CN(C)[C@@H]1C(=O)C(C(N)=O)=C(O)[C@@]2(O)C(=O)C3=C(O)c4c(O)ccc(Cl)c4[C@@](C)(O)C3C[C@@H]12 (some centres not stated)	-16.5%	–	–
CN1CCC2=C(C1)c1ccccc1Cc1ccccc12	-16.5%	–	–
C=C(C)C(=O)O[C@H]1[C@@H]2[C@H](C)C(=O)O[C@@H]2C[C@@H](C)[C@@H]2C=CC(=O)[C@]21C	–	3.6 µM (active)	–
CCOc1ccc(Oc2ccc(OCc3cc(F)ccc3F)cc2)c(N)c1	6.04%	–	–
CCN1C[C@]2(COC)CC[C@H](O)[C@@]34C5C[C@@H]6[C@@H](OC)C[C@@](OC(C)=O)(C5[C@@H]6OC(C)=O)[C@H]([C@H](OC)C23)[C@@H]14 (some centres not stated)	-21.4% [at 17.3 µM]	–	–
CC(C)[C@H](NC(=O)c1nn(Cc2ccc(F)cc2)c2ccccc12)C(N)=O	-18.6%	–	–
CCCN(CCC)[C@@H]1CCc2ccc3[nH]c(C#N)cc3c2C1	0.945%	–	–
Cc1ccc2c(c1)[C@H]1CN(C)CC[C@H]1N2C(=O)CSc1nnnn1-c1ccc(Cl)cc1	-9.43%	–	–
COC1CCCC(C)OC(=O)Cc2cc(O)cc(O)c2C(=O)C1 (configuration not stated)	–	4.04 µM (active)	–
CC(=O)OC[C@]12[C@H](OC(C)=O)C(=O)[C@@H]3[C@@H](O)[C@@]14O[C@@]3(C)COC(=O)c1cccnc1[C@@H](C)[C@H](C)C(=O)O[C@@H]([C@H](OC(C)=O)[C@@H]2OC(C)=O)[C@]4(C)O	-20.5% [at 17.3 µM]	–	–
C#C[C@]1(O)CC[C@H]2[C@@H]3CC[C@H]4Cc5nc6nc7ccccc7n6cc5C[C@]4(C)[C@H]3CC[C@@]21C	–	20.6 µM (active)	–
CN1C(=O)N(c2ccc(C#N)c(C(F)(F)F)c2)C(=O)[C@@]1(CO)c1ccccc1	-24.3%	–	–
CCCCCn1cc(C(=O)Oc2cccc3cccnc23)c2ccccc21	-18.6%	–	–
COc1cc(O)c2c(c1)CCC[C@@H](O)[C@H](O)C(=O)/C=C\C[C@H](C)OC2=O	–	14.3 µM (active)	–
C[C@]12CC[C@H](O)C[C@@H]1CC[C@@H]1[C@@H]2CC[C@]2(C)[C@@H](C3=CC(=O)OC3)CC[C@]12O	–	11.4 µM (active)	–
C[C@]12CC[C@H](O)C[C@@]1(O)CC[C@@H]1[C@@H]2CC[C@]2(C)[C@@H](c3ccc(=O)oc3)CC[C@]12O	–	0.0184 µM (active)	–
COC(=O)C12C(=O)C(C)(O)C(=O)C1(C)C(C)=CC1C34CCC(OC3=O)C(C)(C)C4CCC12C (configuration not stated)	-18.1% [at 17.3 µM]	–	–
CC1=CC2OC3CC(O)[C@](C)([C@@]2(C)C(O)C1=O)[C@]31CO1 (some centres not stated)	–	5.17 µM (active)	–
CN1Cc2c(ccc3c2OCO3)[C@@H]2[C@H]1c1cc3c(cc1C[C@@H]2O)OCO3	–	1.61 µM (active)	–

Test system: Zika virus NS2B-NS3 protease (unlinked complex)
Test: Primary screen GU Rhodamine qHTS for Zika virus inhibitors: Unlinked NS2B-NS3 protease assay (AID 1347159); note: nearly all actives have a fitted effect of over 60% in size; note: potency is the fitted concentration of half-maximal effect; for activity change, negative = inhibition: % is set by controls: 0 for no effect and ±100 for the full control effect
Settings: Recombinant ZIKV NS2B-NS3 protease, Rhodamine110 substrate fluorescence; series mostly up to 107 µM; activity change, negative = inhibition: at the top concentration
In short: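 Noncovalent NS2B hydrophilic domain–NS3 protease domain complex (25 nM) preincubated 15 min at room temperature with compounds (up to 114 microM) in 10 mM Tris-HCl pH 8.0, 0.01% Tween 20; 1.5 microM Rhodamine110 substrate added, fluorescence change over 15 min fitted to Hill equation.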

Structure (SMILES)	activity change, negative = inhibition	Potency
CC1=CC(=O)[C@@H](O)[C@@]2(C)C1C[C@H]1OC(=O)[C@H](O)[C@@]3(O)[C@@H](C)[C@@H](O)[C@H](O)C2[C@@]13C (some centres not stated)	18.6%	–
CN(Cc1cccc(-c2ccncc2)c1)C(=O)Oc1ccc(-c2ccc(C(N)=O)cc2)cc1	-17.7%	–
CN(C(=O)C(c1ccccc1)c1ccccc1)[C@H](CN1CC[C@H](O)C1)c1ccccc1	1.71%	–
Fc1cc(F)c2c(c1)C1C=CCC1C(c1cccnc1)N2 (configuration not stated)	-8.1%	–
C/C=C(\C)C(=O)OC1CC2C(CC=C3CC(OC4CC(OC)C(OC5CC(OC)C(OC6CC(OC)C(OC7CC(OC)C(O)C(C)O7)C(C)O6)C(C)O5)C(C)O4)CCC32C)C2(O)CCC(C(C)=O)C12C (configuration not stated)	-24.8% [at 32.5 µM]	–
COC1CC(O[C@H]2CC[C@@]3(C)C(CCC4C3CC[C@]3(C)C(C5=CC(=O)OC5)CCC43O)C2)OC(C)C1OC1OC(COC2OC(CO)C(O)C(O)C2O)C(O)C(O)C1O (some centres not stated)	-10.1% [at 32.5 µM]	–
CN1C(=O)[C@@H](Cc2c[nH]c3ccccc23)N=C(c2ccccc2F)c2ccccc21	17.8%	–
CCCCCCC1C(=O)O[C@H](C)[C@H](NC(=O)c2cccc(NC=O)c2O)C(=O)O[C@@H](C)[C@@H]1OC(=O)CC(C)C (some centres not stated)	–	6.31 µM (active)
c1ccc([C@@H]2C[C@H]2NC2CCNCC2)cc1	39.9%	–
CC[C@H](O)[C@@H](C)[C@H]1O[C@@H]1C[C@H](C)/C=C/C=C(\C)[C@H]1OC(=O)C[C@H](O)CC[C@@](C)(O)[C@@H](OC(C)=O)/C=C/[C@@H]1C	-8.53%	–
C=C1C2(C)CC3C(C)(O)C4=CC(=O)OC(C)(C)C4=CCC3(C)C13C(=O)OC(C)C3(O)C2=O (configuration not stated)	-27.8% [at 57.1 µM]	–
CN1CCC2=C(C1)c1ccccc1Cc1ccccc12	25%	–
CCOc1ccc(Oc2ccc(OCc3cc(F)ccc3F)cc2)c(N)c1	5.26%	–
CCN1C[C@]2(COC)CC[C@H](O)[C@@]34C5C[C@@H]6[C@@H](OC)C[C@@](OC(C)=O)(C5[C@@H]6OC(C)=O)[C@H]([C@H](OC)C23)[C@@H]14 (some centres not stated)	11.4% [at 57.1 µM]	–
CC(C)[C@H](NC(=O)c1nn(Cc2ccc(F)cc2)c2ccccc12)C(N)=O	24%	–
CCCN(CCC)[C@@H]1CCc2ccc3[nH]c(C#N)cc3c2C1	-8.15%	–
Cc1ccc2c(c1)[C@H]1CN(C)CC[C@H]1N2C(=O)CSc1nnnn1-c1ccc(Cl)cc1	24.2%	–
C[C@]12CC[C@H](O)C[C@@H]1CC[C@@H]1[C@@H]2CC[C@]2(C)C(=O)CC[C@@H]12	20.2%	–
CC(=O)OC[C@]12[C@H](OC(C)=O)C(=O)[C@@H]3[C@@H](O)[C@@]14O[C@@]3(C)COC(=O)c1cccnc1[C@@H](C)[C@H](C)C(=O)O[C@@H]([C@H](OC(C)=O)[C@@H]2OC(C)=O)[C@]4(C)O	2.29% [at 32.5 µM]	–
C#C[C@]1(O)CC[C@H]2[C@@H]3CC[C@H]4Cc5nc6nc7ccccc7n6cc5C[C@]4(C)[C@H]3CC[C@@]21C	25.9%	–
CCCCCn1cc(C(=O)Oc2cccc3cccnc23)c2ccccc21	-6.25%	–
COc1cc(O)c2c(c1)CCC[C@@H](O)[C@H](O)C(=O)/C=C\C[C@H](C)OC2=O	0.601%	–
C[C@]12CC[C@H](O)C[C@@H]1CC[C@@H]1[C@@H]2CC[C@]2(C)[C@@H](C3=CC(=O)OC3)CC[C@]12O	6.96%	–
C[C@]12CC[C@H](O)C[C@@]1(O)CC[C@@H]1[C@@H]2CC[C@]2(C)[C@@H](c3ccc(=O)oc3)CC[C@]12O	-20.9%	–
COC(=O)C12C(=O)C(C)(O)C(=O)C1(C)C(C)=CC1C34CCC(OC3=O)C(C)(C)C4CCC12C (configuration not stated)	25.4% [at 57.1 µM]	–
CN1Cc2c(ccc3c2OCO3)[C@@H]2[C@H]1c1cc3c(cc1C[C@@H]2O)OCO3	-4.63%	–
